Test results taken from PMC4336329 (PLoS ONE, 2015).
Screen size: about 310,000 compounds; about 2,200 (0.71%) showed an effect of 50% or more. Effects have a minus sign here. This is one part of a sample in which strong results are shown more often than they occur.

These compounds were tested against human ether-à-go-go-related gene (hERG) potassium channel (human, UniProt Q12809) (assay: primary screen, population patch clamp on CHO cells stably expressing hERG; higher = less effect of the substance).
Sequence of human ether-à-go-go-related gene (hERG) potassium channel (Q12809 whole entry, looked up): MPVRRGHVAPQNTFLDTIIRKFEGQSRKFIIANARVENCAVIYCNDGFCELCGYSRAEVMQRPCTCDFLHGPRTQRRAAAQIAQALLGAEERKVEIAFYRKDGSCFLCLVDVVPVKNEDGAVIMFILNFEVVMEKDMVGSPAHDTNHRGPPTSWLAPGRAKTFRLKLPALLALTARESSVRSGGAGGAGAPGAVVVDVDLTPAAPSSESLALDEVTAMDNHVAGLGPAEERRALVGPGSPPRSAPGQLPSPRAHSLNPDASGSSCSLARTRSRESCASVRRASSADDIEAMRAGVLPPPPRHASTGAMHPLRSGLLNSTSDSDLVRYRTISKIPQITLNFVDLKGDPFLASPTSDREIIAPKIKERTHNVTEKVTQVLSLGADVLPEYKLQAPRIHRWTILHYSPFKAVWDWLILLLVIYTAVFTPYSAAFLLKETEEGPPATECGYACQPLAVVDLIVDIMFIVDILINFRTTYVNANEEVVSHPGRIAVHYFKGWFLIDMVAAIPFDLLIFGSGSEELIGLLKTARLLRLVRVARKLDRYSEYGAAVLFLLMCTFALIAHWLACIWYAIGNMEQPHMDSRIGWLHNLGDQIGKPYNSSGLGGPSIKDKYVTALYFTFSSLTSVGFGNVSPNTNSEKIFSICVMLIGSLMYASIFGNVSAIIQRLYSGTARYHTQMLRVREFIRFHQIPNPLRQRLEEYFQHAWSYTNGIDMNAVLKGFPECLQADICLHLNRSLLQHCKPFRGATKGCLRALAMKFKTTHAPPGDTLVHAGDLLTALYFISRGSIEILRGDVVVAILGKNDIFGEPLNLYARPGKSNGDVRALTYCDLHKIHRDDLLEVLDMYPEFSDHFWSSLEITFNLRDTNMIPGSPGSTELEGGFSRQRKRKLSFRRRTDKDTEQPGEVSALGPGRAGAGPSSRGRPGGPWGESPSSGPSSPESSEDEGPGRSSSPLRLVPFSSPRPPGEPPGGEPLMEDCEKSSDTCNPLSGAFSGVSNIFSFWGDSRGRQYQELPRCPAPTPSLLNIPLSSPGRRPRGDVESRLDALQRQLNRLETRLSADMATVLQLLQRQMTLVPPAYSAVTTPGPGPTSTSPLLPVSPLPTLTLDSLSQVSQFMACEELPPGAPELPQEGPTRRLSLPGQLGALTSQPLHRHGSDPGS
Procedure: Briefly, Chinese hamster ovary (CHO) cells stably expressing the hERG channel were dislodged from tissue culture flasks and dispensed into PPC plates. […] During the recording, background leak currents were estimated by a 100 ms step to -80 mV from an initial holding potential of -70 mV and subtracted from the subsequent current measurement. The campaign was conducted in two phases using slight differences in recording protocol. In the first phase, the initial voltage pulse used a 100 ms step to -30 mV from a holding potential of -70 mV, a 2 s conditioning step to +25 mV, and a 2 s test step to -30 mV. During the second phase of the screen, the potential during the conditioning step was raised to +45 mV. In both phases of the campaign, a secondary voltage pulse was applied using the same parameters as the second phase initial pulse. The initial and secondary pulses were applied in the absence of compound, and upon application of 1 μM and 10 μM test concentrations. Small molecule effects on hERG current density were quantified by […].

Row | Structure (SMILES) | hERG current change (%, negative = inhibition) at 1uM
1 | COc1ccc(-n2c(SCC(=O)Nc3nccs3)nnc2-c2ccccc2)cc1 | 13.9%
2 | CC1(C)Cc2c(cnn2-c2ccc(F)cc2)C(NC(=O)C(C)(C)O)C1 (centres unmarked) | 12.6%
3 | CC(C)c1ccc2c(c1)c(SC(C)(C)C)c(CC(C)(C)C(=O)O)n2Cc1ccc(Cl)cc1 | 5.14%
4 | Cl.OC(COCc1ccc2c(c1)OCO2)CN1CCC(Cc2ccccc2)CC1 (centres unmarked) | -79.4%
5 | CNC(=O)Cn1ncc2c3ccccc3n(C)c2c1=O | 13.1%
6 | COC(=O)c1sc(S(=O)(=O)N2CCC(C(N)=O)CC2)c(C(=O)OC)c1C | -10.8%
7 | O=C(Nc1ccncc1)Nc1cccc(Cl)c1 | 6.49%
8 | CCOC(=O)N1CCC(N2C(=O)c3ccccc3C2Nc2c(C)cccc2C)CC1 (centres unmarked) | -57.6%
9 | Cc1cc(C(=O)CN2C(=O)NC3(CCCCC3)C2=O)c(C)n1-c1ccc2c(c1)OCO2 | 5.94%
10 | Cc1cc(C)nc(/N=C(\N)Nc2ccc(-c3ccccc3)cc2)n1 | -59.8%
11 | CCCC[C@@H]1C[C@H]1[C@@H](NC(=O)c1ccco1)c1ccc(Cl)cc1 | 6.22%
12 | Cc1ccc(Oc2nc(C(F)(F)F)nc3ccccc23)cc1 | 6.66%
13 | Cc1cccn2c(=O)c3cc(C(=O)NCCc4ccccc4)c(=N)n(Cc4ccco4)c3nc12 | -35.5%
14 | CCCCn1c(NC(=O)c2ccc(Br)o2)c(C(=O)OCC)c2nc3ccccc3nc21 | -17.9%
15 | CC1(c2ccc(OC(F)F)cc2)NC(=O)N(CC(=O)Nc2ccc(N3CCCCC3)cc2)C1=O (centres unmarked) | 18%
16 | CCOC(=O)N1CCN(Cc2cc(=O)oc3cc4c(cc23)CCC4)CC1 | -3.49%
17 | COc1ccccc1CNS(=O)(=O)c1ccc(-n2cccn2)cc1 | 13.3%
18 | COc1ccc(C(=O)C2CCCN(Cc3cccc(C)n3)C2)c(OC)c1 (centres unmarked) | -58.3%
19 | O=C(Cc1ccc(F)cc1)Nc1c(C(=O)N2CCN(c3ncccn3)CC2)oc2ccccc12 | -8.61%
20 | Fc1cccc(Cc2noc(CN3CCOCC3)n2)c1 | 10.8%
21 | Cc1cc(NC(=O)c2ccccc2)n(-c2ccccc2)n1 | 12.1%
22 | CCc1nc(SCC(=O)NCc2ccc(F)cc2)c2c(=O)n(C)c(=O)n(C)c2n1 | 11.2%

Row | Structure (SMILES) | hERG current change (%, negative = inhibition) at 1uM
23 | CCN(CC)c1ccc(NC(=O)CN2CCN(CC(=O)Nc3ccc(F)cc3)CC2)cc1 | -84.5%
24 | O=C(Nc1nc(-c2ccccn2)cs1)c1ccc(F)c(S(=O)(=O)N2CCOCC2)c1 | 5.44%
25 | CCOC(=O)c1c(CN(CC)CC)oc2cc(Br)c(O)cc12 | -59.5%
26 | Cc1cc(C(=O)N2CCCC(N3CCN(c4cccc(Cl)c4)CC3)C2)no1 (centres unmarked) | 10.5%
27 | CC(C)CCN1CCN(CC#Cc2ccccc2)CC1CCO (centres unmarked) | 4.3%
28 | COc1cccc(NC(=O)CCN2CCC(C(N)=O)CC2)c1 | 16.9%
29 | Cc1cccc(NC(=O)NC2CC3CCC(C2)N3Cc2ccco2)c1 (centres unmarked) | -8.04%
30 | Cc1ccc(C(=O)NCCN2C3=NC[C@H](C)N3C[C@H]2Cc2ccc(O)cc2)cc1Br | 9.94%
31 | O=C(/C=C/c1ccco1)Nc1cccc(S(=O)(=O)N2CCOCC2)c1 | -5.85%
32 | CC1CCCN(CC(=O)Nc2ccc(S(=O)(=O)N3CCCCCC3)cc2)C1 (centres unmarked) | -1.45%
33 | CCC(=O)NC(=S)NNC(=O)c1ccc([N+](=O)[O-])cc1 | 8.99%
34 | CCN(CC)CCNCc1cc(Br)ccc1OCC(=O)NCc1ccccc1.Cl | -54.6%
35 | Cc1cc(C)c2c(N)c(C(=O)NNC(=O)c3ccccc3)sc2n1 | 12.8%
36 | CC(OC(=O)c1ccc2ncsc2c1)C(=O)Nc1ncc(Cl)cc1Cl (centres unmarked) | 8.58%
37 | Cc1nc(CCl)cc(=O)[nH]1 | 4.26%
38 | Cc1ccc2c(Cl)c(C(=O)NC3CC3)sc2c1 | 9.87%
39 | COc1ccc(-c2csc(N3C(=O)C4C5c6ccccc6C(c6ccccc65)C4C3=O)n2)cc1 (centres unmarked) | 11.9%
40 | O=C(COc1ccc(Br)cc1CNC1CCCCC1)NCCc1ccccc1 | -59%
41 | COc1ccc2nc(C)cc(Nc3ccc(N4CCOCC4)cc3)c2c1.Cl | -25.1%
42 | Cc1noc(N)c1C(=O)Nc1ccc(C(C)(C)C)cc1 | -5.42%
43 | COC(=O)c1ccc(N2CCOCC2)c(NC(=O)c2cccs2)c1 | 0.514%
44 | Cl.c1ccc(OCCN2C3=NCCN3c3ccccc32)cc1 | -51.5%

Row | Structure (SMILES) | hERG current change (%, negative = inhibition) at 1uM
45 | O=C(Nc1c(C(=O)N2CCC(N3CCCCC3)CC2)oc2ccccc12)c1ccc(F)cc1 | -47.7%
46 | N=c1c(C(=O)NCCN2CCOCC2)cc2c(=O)n3ccccc3nc2n1CCc1ccccc1 | -33.1%
47 | COc1cc(CN2CCC(n3nccc3NC(=O)C3CCOC3)CC2)ccc1F (centres unmarked) | 2.37%
48 | COc1ccc(C(=O)N2CCN=C2SCc2cccnc2)cc1OC | 9.25%
49 | COCCCNC(=O)c1ccc2nc(Cc3ccc(OC)cc3)oc2c1 | 10.8%
50 | O=C(NNC(=O)c1cccs1)c1ccc(Cl)cc1 | 9.36%
51 | C=C(C)c1cccc(C(C)(C)NC(=O)NC2CC(C)(C)NC(C)(C)C2)c1 | 7.67%
52 | COc1ccc(Nc2nnc(C)c3ccccc23)cc1C(N)=O | 16.1%
53 | Cc1ccccc1S(=O)Cc1ccc(C(=O)NCCN2CCOCC2)o1 (centres unmarked) | 25.5%
54 | O=C(CCCc1ccccc1)Nc1ccnn1C1CCN(Cc2ccccc2)CC1 | -18.8%
55 | COc1ccc(OC)c(-n2c(CN3CCC(C(N)=O)CC3)nc3ccccc3c2=O)c1 | 7.22%
56 | O=C(c1ccc(C(F)(F)F)cc1)C1CCCN(Cc2cccn2-c2ncccn2)C1 (centres unmarked) | -88%
57 | CC(C)(C)c1ccc(C(=O)NCCc2ccccc2)cc1 | 6.65%
58 | CCN(Cc1ccc(O)cc1)CC1CCCN(CCc2cccc(F)c2)C1 (centres unmarked) | -8.8%
59 | COc1ccc(N2CCN(c3cc(C)nc4ccc(OC)cc34)CC2)cc1 | -31%
60 | CCOc1ccc(N(CC(=O)Nc2ccc(F)c(F)c2)S(=O)(=O)c2c(C)noc2C)cc1 | 2.37%
61 | Cc1nc2nc(N)nn2c(C)c1C/C=C/c1ccccc1 | 2.83%
62 | COc1ccc(OC)c(-c2csc(N(Cc3ccco3)C(=O)c3cccs3)n2)c1 | -0.179%
63 | OCC1(CCOc2ccccc2)CCN(Cc2ccccc2C(F)(F)F)CC1 | 3.9%
64 | O=C(CSc1nnc(-c2ccncc2)o1)Nc1nncs1 | 15.3%
65 | CCOC(=O)CC1C(=O)NCCN1c1nc2c(C)cccn2c(=O)c1/C=C1\SC(=S)N(C(C)CC)C1=O (centres unmarked) | 9.18%
66 | COc1ccccc1N1CCN(CCCCNC(=O)c2ccc3ccccc3c2)CC1.Cl | -75.8%

Row | Structure (SMILES) | hERG current change (%, negative = inhibition) at 1uM
67 | Cc1ccc(N/C(N)=N/c2nc(C)cc(N3CCCCC3)n2)c(C)c1 | -79%
68 | Cc1ccc(OCC(=O)NNC(=O)CSc2nnc(-c3ccc(C)cc3)n2C)cc1 | 7.24%
69 | CCOC(=O)CON1C(=O)C(C)(C)N(OCC(=O)OCC)C(=O)C1(C)C | 15.7%
70 | Cc1ccc(CN2CCN(Cc3cnc(C)s3)CC2CCO)cc1 (centres unmarked) | -0.701%
71 | CCOc1ccc(NC(=O)CN2CCN(CC(=O)Nc3ccccc3OC)CC2)cc1 | -30.9%
72 | CCC(=O)Nc1ccc(N2CCOCC2)c(S(=O)(=O)Nc2ccc(Cl)cc2)c1 | 11.9%
73 | COc1ccc(CN(C)S(=O)(=O)c2nnc(NC(=O)c3cccc(F)c3)s2)cc1OC | 6.86%
74 | Cc1cccc(CN2CCC(C(=O)Nc3cccc(-c4cccc(F)c4)c3)CC2)n1 | -66.1%
75 | CCOc1ccc(S(=O)(=O)n2nc(C)cc2C)cc1 | 13.8%
76 | CCOC(=O)c1c(NC(=O)c2ccccc2C(=O)O)sc2c1CCCC2 | 16.3%
77 | Cc1ccc(N(CC(O)CN2CCOCC2)S(=O)(=O)c2ccc([N+](=O)[O-])cc2)cc1 (centres unmarked) | -49.1%
78 | CCOc1ccc(CN(C)CC(=O)NCc2ccccc2)cc1 | -82.3%
79 | CCCCS(=O)(=O)N1CCC(C(=O)Oc2ccc(Cl)cc2)CC1 | 17.9%
80 | Cc1ccc(C(=O)Oc2coc(CSc3nnc(NC(=O)c4cccs4)s3)cc2=O)cc1 | 13.4%
81 | CC(C)CN(CC(C)C)CC(O)COc1ccc([N+](=O)[O-])cc1.Cl (centres unmarked) | -52.1%
82 | Cc1cccc(N(CC(O)CN2CCCC2)S(=O)(=O)c2ccccc2)c1 (centres unmarked) | -35.3%
83 | CCC1CCCCN1C(=O)c1sc2nc(C)nc(N(CC)CC)c2c1C (centres unmarked) | 5.72%
84 | Cc1ccc(P(=S)(c2ccc(C)o2)N2CCOCC2)o1 | 3.25%
85 | O=C(O)c1cncc(Br)c1 | 8.7%
86 | COc1ccc(C(=O)NC2CCCCCCC2)cc1OC | 9.08%
